From PubChem BioAssay AID1159580 (chemical genetic matrix, 2015)
“And” between values parts separate entries of the source, which are not always exact repeats. Equal entries are not always repeated. Out of some 5,500 compounds screened, about 2,000 (36%) were called active. About 18% were inconclusive and are not listed. Rule as the data show it: active = normalized growth mostly below about 0.91 (no sharp cut-off); inconclusive = no clear call, values can overlap the other calls; inactive = mostly above about 0.92. The list shows a part of the results.

Test: chemical genetic growth profiling, strain panel (AID 1159580);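 also: tested at 20 µM; growth read once vehicle control cultures reached saturation at 30 °C; 1 = growth at the plate median or of vehicle wells; lower values mean less growth of the strain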
Conditions: S. cerevisiae deletion strains, growth OD

Measured: normalized growth

C[C@H]1[C@H](C)CC[C@]2(C(=O)O)CC[C@]3(C)C(=CCC4[C@@]5(C)C[C@@H](O)[C@H](O)[C@@](C)(CO)C5[C@H](O)C[C@]43C)[C@H]12 (some centres not stated)
inactive: locus YAL021C, strain ccr4, stronger effect = lower value 1.01 | locus YAL026C, strain drs2, stronger effect = lower value 0.963 | locus YAL030W, strain snc1, stronger effect = lower value 0.973 | locus YBL061C, strain skt5, stronger effect = lower value 0.952 | locus YBR009C, strain hhf1, stronger effect = lower value 0.936 | locus YBR021W, strain FUR4, stronger effect = lower value 0.957 | locus YBR023C, strain chs3, stronger effect = lower value 0.942 | locus YBR171W, strain sec66, stronger effect = lower value 0.951 | locus YBR229C, strain ROT2, stronger effect = lower value 0.987 | locus YBR231C, strain swc5, stronger effect = lower value 0.953 | locus YBR279W, strain paf1, stronger effect = lower value 0.948 | locus YCL011C, strain gbp2, stronger effect = lower value 0.968 | locus YCL016C, strain dcc1, stronger effect = lower value 0.956 | locus YCL029C, strain bik1, stronger effect = lower value 0.981 | locus YCL061C, strain MRC1, stronger effect = lower value 0.971 | locus YCL069W, strain vba3, stronger effect = lower value 0.973 | locus YCR088W, strain abp1, stronger effect = lower value 0.961 | locus YDL005C, strain med2, stronger effect = lower value 0.948 | locus YDL035C, strain GPR1, stronger effect = lower value 0.972 | locus YDL040C, strain nat1, stronger effect = lower value 0.965 | locus YDL074C, strain BRE1, stronger effect = lower value 0.895 | locus YDL101C, strain DUN1, stronger effect = lower value 0.973 | locus YDL185W, strain tfp1, stronger effect = lower value 1.01 | locus YDR001C, strain nth1, stronger effect = lower value 0.969 | locus YDR069C, strain doa4, stronger effect = lower value 0.936 | locus YDR101C, strain arx1, stronger effect = lower value 0.967 | locus YDR150W, strain NUM1, stronger effect = lower value 0.996 | locus YDR162C, strain NBP2, stronger effect = lower value 0.954 | locus YDR297W, strain sur2, stronger effect = lower value 0.96 | locus YDR318W, strain mcm21, stronger effect = lower value 0.982 | locus YDR334W, strain swr1, stronger effect = lower value 0.978 | locus YDR335W, strain msn5, stronger effect = lower value 0.967 | locus YDR392W, strain spt3, stronger effect = lower value 0.916 | locus YDR502C, strain sam2, stronger effect = lower value 0.937 | locus YEL003W, strain gim4, stronger effect = lower value 0.954 | locus YEL037C, strain rad23, stronger effect = lower value 0.969 | locus YEL061C, strain CIN8 (second series), stronger effect = lower value 0.955 | locus YEL061C, strain CIN8, stronger effect = lower value 0.961 | locus YER015W, strain faa2, stronger effect = lower value 0.959 | locus YER016W, strain bim1, stronger effect = lower value 0.971 | locus YER110C, stronger effect = lower value 0.978 | locus YER111C, strain swi4, stronger effect = lower value 0.955 | locus YER155C, strain BEM2, stronger effect = lower value 0.985 | locus YER167W, strain BCK2, stronger effect = lower value 0.977 | locus YFR010W, strain ubp6, stronger effect = lower value 0.938 | locus YGL078C, strain dbp3, stronger effect = lower value 0.939 | locus YGL167C, strain pmr1, stronger effect = lower value 0.962 | locus YGL173C, strain kem1, stronger effect = lower value 0.949 | locus YGL227W, strain vid30, stronger effect = lower value 0.975 | locus YGL248W, strain PDE1, stronger effect = lower value 0.994 | locus YGL253W, strain hxk2, stronger effect = lower value 0.971 | locus YGR135W, strain pre9, stronger effect = lower value 0.943 | locus YGR252W, strain gcn5, stronger effect = lower value 0.849 | locus YHR013C, strain ard1, stronger effect = lower value 1.03 | locus YHR027C, strain rpn1, stronger effect = lower value 0.974 | locus YHR030C, strain SLT2, stronger effect = lower value 1 and 0.976 | locus YHR079C, strain IRE1 (second series), stronger effect = lower value 0.968 | locus YHR079C, strain IRE1, stronger effect = lower value 0.979 | locus YHR094C, strain hxt1, stronger effect = lower value 0.977 | locus YHR129C, strain ARP1, stronger effect = lower value 0.998 | locus YHR142W, strain chs7, stronger effect = lower value 0.949 | locus YHR200W, strain rpn10, stronger effect = lower value 0.944 | locus YIL066C, strain RNR3, stronger effect = lower value 0.985 | locus YIL073C, strain SPO22, stronger effect = lower value 1.02 | locus YIL125W, strain kgd1, stronger effect = lower value 0.947 | locus YIR030C, strain dcg1, stronger effect = lower value 0.971 | locus YJL092W, strain hpr5, stronger effect = lower value 0.963 | locus YJL095W, strain BCK1 (second series), stronger effect = lower value 0.972 | locus YJL115W, strain asf1, stronger effect = lower value 0.967 | locus YJL129C, strain trk1, stronger effect = lower value 0.937 | locus YJL134W, strain LCB3, stronger effect = lower value 0.991 | locus YJL154C, strain vps35, stronger effect = lower value 0.968 | locus YJL164C, strain tpk1, stronger effect = lower value 0.944 | locus YJL166W, strain qcr8, stronger effect = lower value 0.948 | locus YJL168C, strain set2, stronger effect = lower value 0.982 | locus YJL187C, strain SWE1 (second series), stronger effect = lower value 0.959 | locus YJR043C, strain POL32, stronger effect = lower value 0.985
0.944 (inactive) and 0.792 (active): locus YJL095W, strain BCK1, stronger effect = lower value
active: locus YAL013W, strain DEP1, stronger effect = lower value 0.769 | locus YDL192W, strain arf1, stronger effect = lower value 0.91 | locus YDR137W, strain rgp1, stronger effect = lower value 0.794 | locus YDR159W, strain sac3, stronger effect = lower value 0.854 | locus YDR195W, strain ref2 0.84 | locus YDR388W, stronger effect = lower value 0.911 | locus YER155C, strain BEM2 (second series), stronger effect = lower value 0.863 | locus YGL086W, strain mad1, stronger effect = lower value 1.18 [resistant] | locus YGL240W, strain doc1, stronger effect = lower value 0.886
